Assay outcomes (PubChem)
This is a sample that favours compounds with a hit; in the whole collection about 7.7% have one here.
RE007 growth inh = less growth of the S. pombe RE007 Vpr strain. S. pombe RE007 Vpr strain, BacTiter-Glo ATP luminescence, 24 h. Potency, µM (top dose mostly 92.2 µM), for inactives: at the highest dose activity change, negative = less growth, actives largely listed as inhibitors. hit rate 0.21% among 360,000; active = well fitted falling curve with a large enough effect; inconclusive = small, poorly fitted or top-dose-only effect; inactive = no such curve, though single readings can be large or run the other way; note: potency is the fitted concentration of half-maximal effect; nearly all actives have a fitted effect of over 50% in size
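Fission yeast strain RE007, carrying one chromosomally integrated HIV-1 vpr copy, was seeded at OD 0.01 in PMG+AL medium with 23 nL pinned compound. After 24 h at 30 °C and 99% humidity, viability was read by BacTiter-Glo luminescence.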
Giardia FBPA inh = Giardia lamblia aldolase inhibition; A8B2U2; AID 2451; purified Giardia FBPA; Potency, µM (highest dose often 59.6 µM), without a hit: at the top dose activity, negative = inhibition, hits mostly inhibitors; hit rate 0.71% among 290,000; note: potency is the fitted concentration of half-maximal effect; nearly all actives have a fitted effect of over 55% in size
Target sequence (A8B2U2 whole entry, looked up): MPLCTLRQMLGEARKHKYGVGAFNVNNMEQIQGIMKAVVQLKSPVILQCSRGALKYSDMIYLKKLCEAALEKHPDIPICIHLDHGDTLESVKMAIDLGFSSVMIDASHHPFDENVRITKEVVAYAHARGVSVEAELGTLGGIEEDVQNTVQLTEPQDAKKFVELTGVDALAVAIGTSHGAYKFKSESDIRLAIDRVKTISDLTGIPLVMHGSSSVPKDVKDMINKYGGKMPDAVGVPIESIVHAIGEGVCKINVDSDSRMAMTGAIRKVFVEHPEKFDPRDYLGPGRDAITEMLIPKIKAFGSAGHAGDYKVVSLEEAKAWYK
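Giardia FBPA (40 nM reagent) was preincubated 10 min at RT with compound (up to 57.5 uM final), then substrate plus GAPDH/TPI/NAD/arsenate coupling system with diaphorase/resazurin was added; resorufin fluorescence (525/598 nm) was read after 20 min.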
TbPYK inhibitor = blocks Trypanosoma brucei pyruvate kinase | Q57TT1 | hit rate 0.12% among 410,000 | TbPYK enzyme, Kinase-Glo Plus ATP luminescence, 45 min | Potency, µM (highest dose often 76.8 µM), for the others: top-dose activity, negative = inhibition, hits mostly inhibitors; note: potency is the fitted concentration of half-maximal effect; nearly all actives have a fitted effect of over 50% in size
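In this concentration-response screen, enzyme-free wells defined baseline while DMSO plates tracked drift. Each reaction combined TbPYK, substrate, compound and 130 uM ADP for 45 min at room temperature. Kinase-Glo Plus luminescence gave the signal.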
Sm TGR inh = blocks Schistosoma mansoni thioredoxin glutathione reductase. Potency, µM (titrated, usually from 114 µM), for inactives: top-dose activity change, negative = inhibition, hits mostly inhibitors. hit rate 3% among 360,000. purified TGR, DTNB reduction, TNB absorbance 405 nm. AID 485364. Q962Y6; note: potency is the fitted concentration of half-maximal effect; nearly all actives have a fitted effect of over 60% in size
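TGR 20 nM + NADPH 100 uM (dispensed conc.), cpd preinc 15 min RT; start with NADPH (500 uM addition) then DTNB (15 mM addition). Kinetic TNB absorbance, 405 nm filter. Four-parameter Hill fit across titration.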
FMDV inh = foot and mouth disease virus antiviral activity; FMDV antiviral cell-based qHTS; Potency, µM (top dose mostly 57.9 µM), for inactives: top-dose activity change, negative = inhibition, usual class: inhibitors; hit rate 1.2% among 410,000; calls by dose curve; tested in HEK293T cells; note: read-out not given here; potency is the fitted concentration of half-maximal effect; nearly all actives have a fitted effect of over 45% in size
HCMV inh = blocks human cytomegalovirus replication; AID 1259415; activity change, negative = inhibition, % at 57.5 µM; hit rate 4.5% among 410,000; HFF cells, HCMV-luciferase reporter, 72 h; hits give low values; in the data active = activity change below about -60%; inconclusive = no clear call, values can overlap the other calls; inactive = above about -39%
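HFF cells seeded 16 h at 37C, treated with compounds, infected with luciferase-reporter HCMV at MOI 1 PFU/cell; luciferase read at 72 h post infection, normalized to buffer-only and Salinomycin controls.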
Active calls of the source: *; u = inconclusive; x = no result shown; ! = a repeat was not active; [ ] = remark or other dose. Unless noted, calls come from the whole dose curve; as a rule, active = well fitted curve in the direction sought with a large enough effect; inconclusive = small, poorly fitted or top-dose-only effect, or another doubt; inactive = no such curve, though single readings can be large; an effect the other way counts as inactive or inconclusive. % is set by controls: 0 for no effect and ±100 for the full control effect.

SMILES | RE007 growth inh | Giardia FBPA inh | TbPYK inhibitor | Sm TGR inh | FMDV inh | HCMV inh
Cc1ccc2c(c1)c1ccc3c(c1n2C)C(=O)C=CC3=O | -8.8% | u | u | 2.51µM* | 31.6µM* | u
CCOC(=O)c1cnc2c(Cl)c(Cl)ccc2c1NCCN1CCOCC1 | -23.8% | -10.9% | 6.0% | 39.8µM*! | 0.7% | -12.3
Cc1cccc(CC2S/C(=N/c3ccccn3)NC2=O)c1 (stereo not given) | 2.3% | 3.0% | 0.1% | -4.1% | -4.5% | -64.6*
Cc1ccc(C(=O)N2CCCC(Nc3ccc(F)cc3)C2)cc1C (stereo not given) | 5.8% | x | 1.3% | 79.4µM* | -29.6% | -12.1
O=C(Nc1ccc(Oc2ccc(NC(=O)Nc3ccc([N+](=O)[O-])cc3)cc2)cc1)Nc1ccc([N+](=O)[O-])cc1 | 2.6% | -5.0% | -0.9% | 14.3% | u | -95.4*
Nc1ccn([C@@H]2O[C@H](CO)[C@@H](O)C2O)c(=O)n1 (stereo not given in full) | 0.1%[18.4 µM] | -0.3% | 2.7% | 5.6% | -23.5% | -96.9*
NCCn1oc(=O)[nH]c1=O | x | x | x | x | 0.5% | x
NC(=O)[C@@H]1CCCN1C(=O)CC1(c2cccc(F)c2)CC(=O)N(C2CCCC2)C1=O (stereo not given in full) | x | x | x | x | -13.7% | x
c1ccc(Cc2nnc3sc(-c4cccnc4)nn23)cc1 | 2.0% | 10.9% | -12.0% | 4.5% | 20.1% | -62.6*
O=C(NCCSCc1c(F)cccc1Cl)c1ccc(CN2CCOCC2)cc1 | -13.2% | -0.9% | -2.3% | -8.9% | u | -63.1*
O=C(CN1C(=O)CCC1=O)Nc1nc(-c2ccccn2)cs1 | 1.9% | u | -0.6% | -10.5% | -5.4% | -61.9*
Cc1ccccc1-n1c(SCC(=O)c2ccccc2)nnc1-c1ccc(F)cc1 | x | x | 2.1% | -0.4% | 26.0% | u
O=C(CCS(=O)(=O)c1nc(-c2ccc3c(c2)OCO3)cc(C(F)(F)F)n1)Nc1ccc(Br)cc1 | x | x | -2.2% | -8.9% | u | -98.8*
COc1cc(CCN)c(OC)cc1Br | x | x | 4.4%[157 µM] | x | x | x
Cc1ccc(N2C(=O)C(Cl)=C(Nc3c(C)n(C)n(-c4ccccc4)c3=O)C2=O)cc1 | -6.9% | 4.3% | -11.0% | 8.91µM* | x | -14.3
CC(C)(C)NCC(O)COc1nsnc1N1CCOCC1 (stereo not given) | x | -5.1% | x | x | x | x
CCc1cccc(NC(=O)CCn2nc(C)cc2C)c1 | x | x | 0.4% | 0.8% | -19.4% | -0.8
COCCn1c(CN2CCN(c3cccc(Cl)c3)CC2)nc2c1c(=O)n(C)c(=O)n2C | 7.6% | 0.7% | -1.0% | 0.0% | -1.8% | u
COc1cccc(NC(=O)C2CCCN(c3ncnc4onc(-c5ccc(F)cc5)c34)C2)c1 (stereo not given) | x | x | 1.2% | 29.1% | -12.3% | 0.9
O=C(C/C=N\OCc1ccc(Cl)cc1Cl)Nc1ccccc1 | 1.8% | 0.0% | 6.4% | 6.4% | -9.4% | -21.1
O=C(CSc1nc2ccccc2[nH]1)NCc1ccco1 | -0.9% | -3.4% | 1.3% | 0.0% | x | 63.2
C/C(=N\NC(=O)c1ccc(NS(=O)(=O)c2cccs2)cc1)c1ccccn1 | 5.8% | u | -1.2% | -10.4% | 10.6% | x
CCOc1ccc(-c2cn(-c3ccccc3OC)c(=S)[nH]2)cc1 | -6.3% | 6.4% | -20.8% | 8.4% | -7.4% | -80.5*
CO[C@@]1(NC(=O)CSC(F)F)C(=O)N2C(C(=O)O)=C(CSc3nnnn3CCO)CO[C@@H]21 | x | x | -9.2% | x | x | x
S=c1[nH]c2ccccc2n2c(=S)[nH]nc12 | 17.5% | u | -26.9% | 21.0% | 0.0% | -8.0
SMILES | RE007 growth inh | Giardia FBPA inh | TbPYK inhibitor | Sm TGR inh | FMDV inh | HCMV inh
O=C(NCc1cccnc1)c1ccc(COc2ccccc2Cl)cc1 | -13.0% | 0.3% | 3.5% | 10.1% | -25.8% | -73.4*
CCOC(=O)c1[nH]c2c(c1Cc1ccccc1)C(=O)CC(c1ccccc1)C2 (stereo not given) | x | x | -7.0% | 7.8% | 16.7% | -39.1
Cc1cc(S(=O)(=O)NCc2cccnc2)ccc1F | -7.2% | 10.1% | 0.2% | 7.4% | 17.1% | -9.2
COc1cccc(CN2CCN(C3CCN(c4ccccc4C)CC3)CC2CCO)c1 (stereo not given) | -11.8% | -4.1% | 1.7% | u | -20.5% | -4.3
CC(=O)C1=C(O)C(=O)N(c2ccc(O)cc2)C1c1ccc(C)cc1 (stereo not given) | 12.2% | -10.1% | -3.2% | -6.2% | -8.8% | -11.8
CC(=O)N1c2ccc(S(=O)(=O)N3CCCCC3)cc2CC1C(=O)Nc1ccc(F)cc1C (stereo not given) | -7.5% | x | -8.3% | 1.8% | -3.4% | -79.3*
COc1cccc(N(C(=O)CCl)C(C(=O)NCCc2ccccc2)c2cccs2)c1 (stereo not given) | 8.0% | 2.1% | 4.5% | 10µM* | 15.8µM* | -100.4*
CCc1ccc(/C=C2/Sc3ccccc3N(CC(=O)NCCCN3CCOCC3)C2=O)cc1 | -9.2% | 8.5% | 2.3% | -18.9% | -3.9% | -60.3*
CN(c1cccc(NC(=O)c2ccc(N(C)S(=O)(=O)c3ccccc3)cc2)c1)S(C)(=O)=O | -4.3% | -10.3% | -27.8% | 12.1% | 14.1µM* | -72.4*
C[C@H]1O[C@@H](O[C@H]2[C@@H](O)C[C@H](O[C@H]3[C@@H](O)C[C@H](O[C@H]4CC[C@@]5(C)[C@H](CC[C@@H]6[C@@H]5C[C@@H](O)[C@]5(C)[C@@H](C7=CC(=O)OC7)CC[C@]65O)C4)O[C@@H]3C)O[C@@H]2C)C[C@H](O)[C@@H]1O | -0.8% | 7.3% | 0.5% | 30.9% | u | -99.7*
COC(=O)[C@@H]1CCCN1C(=O)c1c(OC)cc(=O)n2c1CCN(Cc1ccc3nsnc3c1)CC2 | x | x | x | x | -4.1% | x
CCSc1nc(N)c(C#N)c(-c2ccccc2Cl)c1C#N | 0.5% | -1.0% | -1.3% | -6.8% | -25.0% | -63.5*
COC(=O)c1ccc2nc(-c3cccc(Cl)c3)c(Cc3ccccc3C(F)(F)F)n2c1 | x | x | x | x | x | -17.9
CCCOCCOC(=O)c1[nH]c2c(c1C)C(=O)CC(c1cc(OC)ccc1OC)C2 (stereo not given) | 11.2% | 3.8% | -1.0% | 0.8% | u | -80.4*
Cc1ccccc1-n1c(SCC(=O)c2cc(C)n(C)c2C)nnc1-c1ccncc1 | -3.6% | -6.5% | -13.7% | -23.8% | 35.5µM* | -12.3
COC(=O)c1ccc2c(=O)n(CCCCCC(=O)NCc3ccc(Cl)cc3)c(=O)[nH]c2c1 | x | x | 6.7% | 2.3% | 11.9% | 40.4
Cc1ccc(N2C(=O)NC(=O)/C(=C/c3ccc(-c4ccc(C(=O)O)c(Cl)c4)o3)C2=O)cc1 | 7.4% | -24.7% | u | u | -14.2% | u
Cc1ccc(SCc2[nH]nc3c2C(c2ccc(C)o2)C(C#N)=C(N)O3)cc1 (stereo not given) | 0.1% | u | 0.7% | 25.1µM* | u | -11.6
Cc1ncc2c(c1CNC(=O)c1ccc3c(c1)OCO3)CCN(C(=O)c1ccc3ccccc3c1)C2 | x | x | x | x | -9.2% | x
Cn1c(=O)n(C)c2cc(N3CCCCC3)c(NC(=O)c3c(F)cccc3F)cc21 | x | x | 2.3% | -0.7% | -22.4% | -0.6
Nc1ccc(C(=O)N/N=C\c2ccc(OC(=O)c3ccccc3Cl)cc2)cc1 | -9.3% | -5.7% | 2.3% | -2.4% | 14.1% | -11.3
CC1(C)CCC(=O)N2CC[C@H]3C[C@H](OC(=O)Nc4ccc(Br)cc4)C[C@@H]1[C@H]32 | 1.3% | 1.1% | -0.7% | -10.4% | 12.8% | -100.8*
CC1CCc2sc(C(=O)N/N=C/c3ccc(O)cc3)cc2C1 (stereo not given) | 5.6% | -2.4% | 0.8% | -1.0% | 8.9% | -63.9*
Nc1nc(C(=O)N2CCOCC2)nn1S(=O)(=O)c1ccc(Cl)cc1 | -4.4% | -12.6% | -17.8% | 0.1% | 13.2% | 16.8
